The results in this text go back to the supplement of paper PMC10646978.

Each structure is given as a SMILES string. ± gives the standard deviation.

What all share (conditions): modulator concentration 10 µM
In assay [1] the test system is RAW-Dual (murine macrophage reporter line). The assay can be described thus: NF-kB reporter (SEAP) activity fold change vs agonist alone; higher = enhanced NF-kB activity. The method, boiled down:
(§1)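 RAW-Dual murine macrophage reporter cells were plated at 50 000 per well in 384-well plates, pin-transferred compound to 10 μM final, and pre-incubated for 1 hour at 37 °C before a PRR agonist was added and the cells incubated overnight. NF-κB activity was read from supernatant SEAP with QUANTI-Blue at 620 nm absorbance, and IRF activity from Lucia luciferase with QUANTI-Luc by luminescence. Each signal was expressed as fold change by dividing by the mean agonist-only control on the same plate. Two replicate plates were averaged, with errors obtained by propagation.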

Assay [2] has the same test system. The assay is described as follows: IRF reporter (Lucia luciferase) activity fold change vs agonist alone; higher = enhanced IRF activity. The method, boiled down:
as §1

Assay [3] shares this test system. The assay is described as follows: viability score (confluency relative to resting cells, overnight) (fraction); higher = more viable, active = viable (0.7 or more). The method, boiled down:
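RAW-Dual macrophages in 384-well plates were exposed overnight to compound at 10 μM final. Confluency was imaged with IncuCyte, and two confluency masks were generated with IncuCyte software over all imaged wells. The viability score is confluency expressed relative to resting cells. Compounds were called viable if both masks exceeded 70% of resting cells.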

The mark [4] stands for this setting: agonist: CpG ODN 1826 0.5 ug/mL.

With `O=c1c(O)c(-c2ccc(O)c(O)c2)oc2cc(O)cc(O)c12`, the values for the NF-kB reporter in assay [1] (setting [4]), in assay [1] (agonist: LPS 0.1 ug/mL) and in assay [1] (agonist: MPLA […]) were 1.06 ± 0.26, 1.04 ± 0.093 and 1.47 ± 0.12, respectively. Further, the IRF reporter in assay [2] (agonist: 3'3'-cGAMP 10 ug/mL) was determined as 0.356 ± 0.021; in assay [2] (agonist: LPS 0.1 ug/mL), 1.08 ± 0.23; in assay [2] (agonist: MPLA […]) it was 1.12 ± 0.14. Further, the viability score in assay [3] is 0.982 (active).

For `CCOC(=O)C1=C(C)NC(C)=C(C(=O)OC)C1c1cccc([N+](=O)[O-])c1` (stereo not given), the NF-kB reporter in assay [1] (setting [4]) was 0.706 ± 0.055; in assay [1] (agonist: LPS 0.1 ug/mL) it was 0.763 ± 0.088; in assay [1] (agonist: MPLA […]) it was 0.859 ± 0.076. Moreover, the IRF reporter in assay [2] (agonist: 3'3'-cGAMP 10 ug/mL) is 1.02 ± 0.049; in assay [2] (agonist: LPS 0.1 ug/mL), 1.44 ± 0.098; in assay [2] (agonist: MPLA […]), 1.37 ± 0.11. In addition, the viability score in assay [3] is 0.985 (active).

In the case of `COc1ccc(-c2noc(-c3ccc(=O)n(Cc4ncc(C)c(OC)c4C)c3)n2)cc1F`, the values for the NF-kB reporter in assay [1] (setting [4]), in assay [1] (agonist: LPS 0.1 ug/mL) and in assay [1] (agonist: MPLA […]) were 0.91 ± 0.058, 0.944 ± 0.083 and 1.06 ± 0.073, respectively. For the same compound, the IRF reporter in assay [2] (agonist: 3'3'-cGAMP 10 ug/mL) is 0.961 ± 0.044; in assay [2] (agonist: LPS 0.1 ug/mL) it was 1.17 ± 0.24; in assay [2] (agonist: MPLA […]), 1.31 ± 0.51. Moreover, in assay [3], the viability score is 0.956 (active).

For `Cc1c(C#N)sc2nc(-c3ccccc3)nc(N=CN(C)C)c12`, the NF-kB reporter stood at 1.01 ± 0.086 in assay [1] (setting [4]), 1.05 ± 0.095 in assay [1] (agonist: LPS 0.1 ug/mL) and 0.952 ± 0.027 in assay [1] (agonist: MPLA […]). Also, the IRF reporter in assay [2] (agonist: 3'3'-cGAMP 10 ug/mL) turned out to be 0.94 ± 0.056; in assay [2] (agonist: LPS 0.1 ug/mL), 0.971 ± 0.078; in assay [2] (agonist: MPLA […]), 1.03 ± 0.18. Also, the viability score in assay [3] was 1 (active).

For the compound `CC(=O)N1N=C(c2ccc(N(C)C)cc2)CC1c1ccccc1` (stereo not given), the NF-kB reporter is 0.932 ± 0.08 in assay [1] (setting [4]), 1.04 ± 0.073 in assay [1] (agonist: LPS 0.1 ug/mL) and 1.01 ± 0.047 in assay [1] (agonist: MPLA […]). Moreover, the IRF reporter in assay [2] (agonist: 3'3'-cGAMP 10 ug/mL) came out at 0.794 ± 0.048; in assay [2] (agonist: LPS 0.1 ug/mL) it was 1.01 ± 0.042; in assay [2] (agonist: MPLA […]), 1.1 ± 0.072. Further, the viability score in assay [3] is 1 (active).

Take `CCCCS(=O)(=O)N[C@@H](Cc1ccc(OCCCCC2CCNCC2)cc1)C(=O)O.Cl.O`: the NF-kB reporter in assay [1] (setting [4]) amounted to 1.2 ± 0.34; in assay [1] (agonist: LPS 0.1 ug/mL) it was 1.05 ± 0.057; in assay [1] (agonist: MPLA […]), 0.987 ± 0.075. For the same compound, the values for the IRF reporter in assay [2] (agonist: 3'3'-cGAMP 10 ug/mL), in assay [2] (agonist: LPS 0.1 ug/mL) and in assay [2] (agonist: MPLA […]) were 0.907 ± 0.035, 1.14 ± 0.23 and 1.26 ± 0.12, respectively. Further, in assay [3], the viability score is 0.99 (active).

For the compound `CN1CCc2c(sc3[nH]c(=S)n(CCc4ccccc4)c(=O)c23)C1`, the NF-kB reporter in assay [1] (setting [4]) stood at 0.753 ± 0.063; in assay [1] (agonist: LPS 0.1 ug/mL) it was 0.814 ± 0.042; in assay [1] (agonist: MPLA […]), 0.967 ± 0.11. In addition, the IRF reporter in assay [2] (agonist: 3'3'-cGAMP 10 ug/mL) is 0.778 ± 0.042; in assay [2] (agonist: LPS 0.1 ug/mL), 1.28 ± 0.083; in assay [2] (agonist: MPLA […]), 1.39 ± 0.17. In addition, the viability score in assay [3] is 1.01 (active).

In the case of `CCOC(=O)C1=C(C)NC(C)=C(C(=O)OC)C1c1ccc(C)cc1` (stereo not given), the NF-kB reporter came out at 0.782 ± 0.069 in assay [1] (setting [4]), 0.743 ± 0.062 in assay [1] (agonist: LPS 0.1 ug/mL) and 1.2 ± 0.046 in assay [1] (agonist: MPLA […]). The IRF reporter was determined as 0.815 ± 0.13 in assay [2] (agonist: 3'3'-cGAMP 10 ug/mL), 0.914 ± 0.039 in assay [2] (agonist: LPS 0.1 ug/mL) and 1.34 ± 0.087 in assay [2] (agonist: MPLA […]). In addition, the viability score in assay [3] is 0.935 (active).

For the compound `N#Cc1c(-n2ncnc2-c2cccc([N+](=O)[O-])c2)sc2c1CCCC2`, the NF-kB reporter was 0.954 ± 0.063 in assay [1] (setting [4]), 1.05 ± 0.085 in assay [1] (agonist: LPS 0.1 ug/mL) and 0.932 ± 0.073 in assay [1] (agonist: MPLA […]). In addition, the IRF reporter in assay [2] (agonist: 3'3'-cGAMP 10 ug/mL) worked out at 0.932 ± 0.033; in assay [2] (agonist: LPS 0.1 ug/mL), 1.46 ± 0.12; in assay [2] (agonist: MPLA […]), 1.2 ± 0.15. Moreover, the viability score in assay [3] was 1 (active).

In the case of `Br.O=S(=O)(c1ccc(-c2csc(Nc3ccc(F)cc3)n2)cc1)N1CCOCC1`, the NF-kB reporter came out at 0.769 ± 0.068 in assay [1] (setting [4]), 0.989 ± 0.075 in assay [1] (agonist: LPS 0.1 ug/mL) and 2.17 ± 0.15 in assay [1] (agonist: MPLA […]). For the same compound, the values for the IRF reporter in assay [2] (agonist: 3'3'-cGAMP 10 ug/mL), in assay [2] (agonist: LPS 0.1 ug/mL) and in assay [2] (agonist: MPLA […]) were 0.768 ± 0.096, 0.948 ± 0.054 and 1.55 ± 0.1, respectively. The viability score in assay [3] was 0.997 (active).

`CC(=O)Nc1ccc(NC(=S)NC(=O)C=Cc2ccc(Cl)cc2)cc1`: the NF-kB reporter was found to be 1.08 ± 0.069 in assay [1] (setting [4]), 1.09 ± 0.096 in assay [1] (agonist: LPS 0.1 ug/mL) and 0.946 ± 0.025 in assay [1] (agonist: MPLA […]). Further, the IRF reporter in assay [2] (agonist: 3'3'-cGAMP 10 ug/mL) worked out at 0.838 ± 0.089; in assay [2] (agonist: LPS 0.1 ug/mL) it was 0.932 ± 0.1; in assay [2] (agonist: MPLA […]), 0.787 ± 0.22. The viability score in assay [3] is 0.991 (active).

In the case of `COc1cc(C=Nc2ccc(-c3ccc(N=Cc4cc(OC)c(OC)cc4[N+](=O)[O-])cc3)cc2)c([N+](=O)[O-])cc1OC`, the NF-kB reporter turned out to be 0.742 ± 0.19 in assay [1] (setting [4]), 1.02 ± 0.065 in assay [1] (agonist: LPS 0.1 ug/mL) and 1.02 ± 0.1 in assay [1] (agonist: MPLA […]). Further, the IRF reporter in assay [2] (agonist: 3'3'-cGAMP 10 ug/mL) came out at 0.769 ± 0.1; in assay [2] (agonist: LPS 0.1 ug/mL), 1.03 ± 0.084; in assay [2] (agonist: MPLA […]), 1.01 ± 0.41. The viability score in assay [3] was 1.01 (active).

Take `NCC1OC(OC2C(CO)OC(OC3C(O)C(N)CC(N)C3OC3OC(CN)C(O)C(O)C3N)C2O)C(N)C(O)C1O.O=S(=O)(O)O` (stereo not given): the NF-kB reporter amounted to 1.21 ± 0.096 in assay [1] (setting [4]), 1.01 ± 0.074 in assay [1] (agonist: LPS 0.1 ug/mL) and 1.13 ± 0.12 in assay [1] (agonist: MPLA […]). Also, the results for the IRF reporter in assay [2] (agonist: 3'3'-cGAMP 10 ug/mL), in assay [2] (agonist: LPS 0.1 ug/mL) and in assay [2] (agonist: MPLA […]) were 0.993 ± 0.031, 1.22 ± 0.12 and 1.29 ± 0.18, respectively. Also, the viability score in assay [3] is 1.02 (active).

In the case of `FC(F)(F)c1ccc(CNc2ccc(Cc3c[nH]c4ncc(Cl)cc34)cn2)cn1`, the NF-kB reporter in assay [1] (setting [4]) turned out to be 0.154 ± 0.011; in assay [1] (agonist: LPS 0.1 ug/mL), 0.281 ± 0.028; in assay [1] (agonist: MPLA […]), 0.378 ± 0.02. Further, the IRF reporter in assay [2] (agonist: 3'3'-cGAMP 10 ug/mL) was determined as 0.0391 ± 0.0019; in assay [2] (agonist: LPS 0.1 ug/mL) it was 0.335 ± 0.13; in assay [2] (agonist: MPLA […]), 0.202 ± 0.083. Also, the viability score in assay [3] is 0.978 (active).

With `COc1ccc(CNS(=O)(=O)c2ccc3ccccc3c2)cc1`, the figures for the NF-kB reporter in assay [1] (setting [4]), in assay [1] (agonist: LPS 0.1 ug/mL) and in assay [1] (agonist: MPLA […]) were 0.795 ± 0.074, 0.899 ± 0.079 and 1.13 ± 0.11, respectively. The IRF reporter in assay [2] (agonist: 3'3'-cGAMP 10 ug/mL) came out at 0.974 ± 0.052; in assay [2] (agonist: LPS 0.1 ug/mL) it was 1.49 ± 0.11; in assay [2] (agonist: MPLA […]) it was 1.7 ± 0.17. Moreover, in assay [3], the viability score was 0.972 (active).
